Results filed as inconclusive are left out. Activity calls are given as the source filed them. How the source made its calls, unless noted: active means hit-call score of the fitted dose curve at least 0.9, where 1 is the maximum; inactive means score below 0.9.
How the values were obtained:
[1] = biological target: Paired box protein Pax-6 (Homo sapiens) (UniProt P26367); assay: ATG_Pax6_CIS: Attagene CIS-FACTORIAL HepG2 Assay for human Paired Box 6 (PAX6) (AID 2282956); details: HepG2 CIS-FACTORIAL PAX6 reporter transcription, RNA readout; actives raise or lower the signal
Paired box protein Pax-6 (Homo sapiens), sequence (P26367 whole entry, looked up): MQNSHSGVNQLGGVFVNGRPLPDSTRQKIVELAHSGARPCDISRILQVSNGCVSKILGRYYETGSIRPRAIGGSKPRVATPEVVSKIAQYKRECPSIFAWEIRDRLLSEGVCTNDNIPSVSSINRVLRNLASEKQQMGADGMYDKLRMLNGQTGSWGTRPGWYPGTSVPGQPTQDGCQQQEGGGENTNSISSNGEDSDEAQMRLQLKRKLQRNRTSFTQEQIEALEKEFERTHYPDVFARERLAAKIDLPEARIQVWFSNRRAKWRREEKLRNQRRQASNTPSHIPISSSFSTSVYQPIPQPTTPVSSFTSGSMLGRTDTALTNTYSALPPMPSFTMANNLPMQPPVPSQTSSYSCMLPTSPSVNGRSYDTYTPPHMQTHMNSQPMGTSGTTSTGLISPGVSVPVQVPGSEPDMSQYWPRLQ
Outline: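 Values derive from bidirectional curve fitting of reporter mRNA signal relative to DMSO. HepG2 cells bearing transfected cis-regulated MRTUs were exposed for 24 h; transcripts were read by RT-PCR and capillary electrophoresis.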

[2] = ATG_PXRE_CIS: Attagene CIS-FACTORIAL HepG2 Assay for human Pregnane X Receptor Element (PXRE) (AID 2282957); details: HepG2 Attagene CIS-FACTORIAL PXRE reporter, mRNA; actives raise or lower the signal
Outline: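 Endogenous transcription factor activity in HepG2 was gauged through induction of reporter mRNA driven by a cis-regulating promoter element, sampled 24 h post-treatment. Activity was fitted in both directions against DMSO negative control.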

[3] = ATG_PPRE_CIS: Attagene CIS-FACTORIAL HepG2 Assay for human Peroxisome Proliferator-activated Response Element (PPRE) (AID 2282958); details: HepG2 PPRE cis-element reporter, Attagene transcription factor profiling; actives raise or lower the signal
Outline: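 DMSO served as negative control and baseline for bidirectional curve fitting. Signal came from PPRE-regulated reporter mRNA in HepG2 cells, measured 24 h post-dosing by RT-PCR, 6-FAM primer extension and capillary electrophoresis.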

[4] = ATG_RORE_CIS: Attagene CIS-FACTORIAL HepG2 Assay for human RAR-related Orphan Receptor Element (RORE) (AID 2282959); details: HepG2 Attagene cis-factorial RORE reporter, mRNA; actives raise or lower the signal
Outline: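 Transfect HepG2 with MRTUs; treat 24 h; extract RNA; RT with oligo(dT); PCR with reporter-specific primers; 6-FAM primer extension; HpaI digest 2 h at 37 C; capillary electrophoresis. Fit vs DMSO, bidirectional.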

[5] = ATG_Sox_CIS: Attagene CIS-FACTORIAL HepG2 Assay for human SRY-box transcription factor (SOX) (AID 2282960); details: HepG2 Attagene cis-factorial SOX reporter, mRNA; actives raise or lower the signal
Outline: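 Fluorescence-labelled cDNA fragments from reporter transcripts, sized by CE, give the signal. Cells: HepG2, transiently transfected with cis-regulated reporter units. Exposure 24 h; DMSO negative control; bidirectional curve fitting.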

[6] = biological target: Transcription factor Sp1 (Homo sapiens) (UniProt P08047); assay: ATG_Sp1_CIS: Attagene CIS-FACTORIAL HepG2 Assay for human Specificity Protein 1 (Sp1) (AID 2282961); details: HepG2 Sp1 cis-reporter transcription, actives raise or lower the signal
Transcription factor Sp1 (Homo sapiens), sequence (P08047 whole entry, looked up): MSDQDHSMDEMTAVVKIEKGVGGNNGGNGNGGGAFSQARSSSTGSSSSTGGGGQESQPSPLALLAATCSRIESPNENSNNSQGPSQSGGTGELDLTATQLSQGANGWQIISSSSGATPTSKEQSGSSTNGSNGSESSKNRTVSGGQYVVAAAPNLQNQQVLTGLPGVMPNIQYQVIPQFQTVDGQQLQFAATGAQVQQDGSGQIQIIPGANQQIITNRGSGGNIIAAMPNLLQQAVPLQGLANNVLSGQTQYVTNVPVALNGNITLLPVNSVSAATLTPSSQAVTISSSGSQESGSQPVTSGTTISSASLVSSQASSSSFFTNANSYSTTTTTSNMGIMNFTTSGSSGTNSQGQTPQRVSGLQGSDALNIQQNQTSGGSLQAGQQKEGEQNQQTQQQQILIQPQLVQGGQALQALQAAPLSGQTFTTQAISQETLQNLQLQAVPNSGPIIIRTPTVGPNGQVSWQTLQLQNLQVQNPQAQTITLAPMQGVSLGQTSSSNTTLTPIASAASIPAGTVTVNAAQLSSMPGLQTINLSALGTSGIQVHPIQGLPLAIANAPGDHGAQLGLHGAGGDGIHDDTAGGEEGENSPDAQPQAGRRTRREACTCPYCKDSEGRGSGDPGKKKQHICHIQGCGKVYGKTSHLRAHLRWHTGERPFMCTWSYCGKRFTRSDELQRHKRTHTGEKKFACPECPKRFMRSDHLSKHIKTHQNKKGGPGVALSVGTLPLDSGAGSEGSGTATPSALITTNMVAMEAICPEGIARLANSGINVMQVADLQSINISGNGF
Outline: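 Chemicals are dosed onto HepG2 cells transfected with multiple cis-promoter reporter constructs, and after 24 h reporter RNA is reverse-transcribed, PCR-amplified and resolved by capillary electrophoresis for fluorescence quantitation; activity is scored up or down against DMSO.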

[7] = ATG_SREBP_CIS: Attagene CIS-FACTORIAL HepG2 Assay for human Sterol Regulatory Element Binding (SREBP) (AID 2282962); details: HepG2 Attagene cis-factorial SREBP reporter, mRNA; actives raise or lower the signal
Outline: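 Values derive from bidirectional curve fitting with DMSO as baseline. The underlying measurement is reporter mRNA from cis-element-regulated units in transiently transfected HepG2, quantified by RT-PCR and capillary electrophoresis after 24 h exposure.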

[8] = biological target: Signal transducer and activator of transcription 3 (Homo sapiens) (UniProt P40763); assay: ATG_STAT3_CIS: Attagene CIS-FACTORIAL HepG2 Assay for human Signal Transducer and Activator of Transcription 3 (STAT3) (AID 2282963); details: HepG2, Attagene cis-factorial STAT3 reporter transcription; actives raise or lower the signal
Signal transducer and activator of transcription 3 (Homo sapiens), sequence (P40763 whole entry, looked up): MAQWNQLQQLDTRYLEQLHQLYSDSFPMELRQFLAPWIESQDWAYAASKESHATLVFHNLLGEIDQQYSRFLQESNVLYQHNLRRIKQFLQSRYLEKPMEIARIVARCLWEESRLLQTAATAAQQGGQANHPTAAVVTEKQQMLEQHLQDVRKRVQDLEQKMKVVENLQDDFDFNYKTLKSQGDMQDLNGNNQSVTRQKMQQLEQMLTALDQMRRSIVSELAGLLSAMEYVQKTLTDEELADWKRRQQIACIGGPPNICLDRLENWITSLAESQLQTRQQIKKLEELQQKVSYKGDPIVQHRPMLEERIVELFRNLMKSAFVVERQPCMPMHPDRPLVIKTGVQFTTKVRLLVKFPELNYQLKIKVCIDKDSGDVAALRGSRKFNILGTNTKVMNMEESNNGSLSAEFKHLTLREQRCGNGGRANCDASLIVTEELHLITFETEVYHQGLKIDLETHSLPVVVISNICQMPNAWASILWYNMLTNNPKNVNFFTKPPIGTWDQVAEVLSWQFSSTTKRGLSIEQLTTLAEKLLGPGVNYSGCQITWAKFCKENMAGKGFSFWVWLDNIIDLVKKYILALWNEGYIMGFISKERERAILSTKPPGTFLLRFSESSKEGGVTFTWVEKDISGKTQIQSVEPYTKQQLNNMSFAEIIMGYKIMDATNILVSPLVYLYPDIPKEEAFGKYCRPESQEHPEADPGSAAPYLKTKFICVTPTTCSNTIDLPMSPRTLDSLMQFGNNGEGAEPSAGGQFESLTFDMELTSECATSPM
Outline: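 Uses human liver HepG2 transiently carrying cis-regulated reporter transcription units. Following 24 h dosing, reporter mRNA induction was detected by RT-PCR and capillary electrophoresis, analysed bidirectionally versus DMSO.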

[9] = ATG_TA_CIS: Attagene CIS-FACTORIAL HepG2 Assay for human TA Basal Promoter (AID 2282964); details: HepG2 Attagene CIS-factorial TA basal promoter reporter; actives raise or lower the signal
Outline: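 Read-out: fluorescent reporter-transcript fragments resolved by capillary electrophoresis after RT-PCR and HpaI digestion. Source: HepG2 cells carrying transiently transfected multi-reporter cis constructs, treated 24 h. Endpoint fitted bidirectionally relative to DMSO.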

[10] = ATG_TCF_b_cat_CIS: Attagene CIS-FACTORIAL HepG2 Assay for human T-Cell-Factor with beta-catenin (TCF/b-cat) (AID 2282965); details: HepG2 TCF/beta-catenin cis-reporter transcription, actives raise or lower the signal
Outline: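 In this cis-format system, transfected HepG2 cells report endogenous transcription factor activity. Readout after 24 h exposure is reporter transcript abundance from RT-PCR and capillary electrophoresis, analysed for gain or loss of signal versus DMSO.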

[11] = ATG_TAL_CIS: Attagene CIS-FACTORIAL HepG2 Assay for human TAL Basal Promoter (AID 2282966); details: HepG2 Attagene cis-factorial TAL promoter reporter; actives raise or lower the signal;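 further: background control endpoint measuring basal TAL promoter reporter mRNA not a specific factor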
Outline: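 Endogenous transcription-factor activity is sensed in HepG2 cells through transfected cis-promoter reporter constructs. After 24 h dosing, reporter transcripts are quantified by RT-PCR and capillary electrophoresis. Gain or loss of signal is fitted relative to DMSO.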

[12] = ATG_TGFb_CIS: Attagene CIS-FACTORIAL HepG2 Assay for human Transforming Growth Factor (TGF) (AID 2282967); details: HepG2 Attagene CIS TGFb reporter, mRNA transcription; actives raise or lower the signal
Outline: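 Transient MRTU transfection of HepG2 (FuGene 6). Dose 24 h. TriZol RNA, oligo(dT) RT, PCR, 6-FAM primer extension, HpaI cut, CE. Bidirectional fit, DMSO = baseline.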

[13] = ATG_VDRE_CIS: Attagene CIS-FACTORIAL HepG2 Assay for human Vitamin D Receptor Element (VDRE) (AID 2282968); details: HepG2 VDRE cis-reporter transcription, actives raise or lower the signal
Outline: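 Transfected HepG2 reporter cells, chemical treatment 24 h. RNA isolated, cDNA amplified with reporter-specific primers, products analysed by capillary electrophoresis. Endpoint fitted in both directions versus DMSO.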

[14] = biological target: Nuclear receptor subfamily 1 group I member 3 (Homo sapiens) (UniProt Q14994); assay: ATG_CAR_TRANS: Attagene TRANS-FACTORIAL HepG2 Assay for human Constitutive Androstane Receptor (CAR) (AID 2282969; active means hit-call score of the fitted dose curve at least 0.9, where 1 is the maximum;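 further: activators raise reporter mRNA above DMSO so AC50 marks induction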); details: HepG2 Attagene TRANS-FACTORIAL CAR reporter
Nuclear receptor subfamily 1 group I member 3 (Homo sapiens), sequence (Q14994 whole entry, looked up, the tested form may be a part): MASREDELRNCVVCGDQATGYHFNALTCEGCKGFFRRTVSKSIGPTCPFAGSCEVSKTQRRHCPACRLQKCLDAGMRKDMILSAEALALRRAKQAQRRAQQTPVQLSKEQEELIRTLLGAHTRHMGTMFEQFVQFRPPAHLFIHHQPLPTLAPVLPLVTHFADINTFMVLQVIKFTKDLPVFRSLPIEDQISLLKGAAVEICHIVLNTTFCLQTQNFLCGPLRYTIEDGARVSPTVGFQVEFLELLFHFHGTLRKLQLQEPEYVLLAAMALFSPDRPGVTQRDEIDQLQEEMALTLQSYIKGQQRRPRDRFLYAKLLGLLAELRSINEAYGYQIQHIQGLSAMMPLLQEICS
Outline: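 Steps: transient transfection of HepG2 with multiple GAL4-UAS reporter units; 24 h compound incubation; RNA isolation, RT-PCR, 6-FAM primer extension, HpaI digest; capillary electrophoresis. Gain-of-signal relative to DMSO negative control.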

[15] = biological target: Steroid hormone receptor ERR1 (Homo sapiens) (UniProt P11474); assay: ATG_ERRa_TRANS: Attagene TRANS-FACTORIAL HepG2 Assay for human Estrogen-Related Receptor alpha (ERRa) (AID 2282971; active means hit-call score of the fitted dose curve at least 0.9, where 1 is the maximum); details: HepG2 Attagene TRANS reporter, ERRa transactivation
Steroid hormone receptor ERR1 (Homo sapiens), sequence (P11474 whole entry, looked up, the tested form may be a part): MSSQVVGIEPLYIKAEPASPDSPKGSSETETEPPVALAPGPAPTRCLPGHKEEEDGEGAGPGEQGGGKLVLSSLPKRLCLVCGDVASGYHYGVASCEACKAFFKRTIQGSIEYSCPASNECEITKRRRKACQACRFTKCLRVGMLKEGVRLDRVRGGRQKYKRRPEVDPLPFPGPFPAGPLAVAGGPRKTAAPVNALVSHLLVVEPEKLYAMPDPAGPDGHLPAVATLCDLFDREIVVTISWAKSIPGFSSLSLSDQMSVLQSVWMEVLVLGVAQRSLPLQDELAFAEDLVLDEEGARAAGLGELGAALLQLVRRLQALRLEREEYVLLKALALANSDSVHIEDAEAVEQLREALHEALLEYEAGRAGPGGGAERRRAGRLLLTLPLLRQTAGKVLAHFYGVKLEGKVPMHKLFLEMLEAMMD
Outline: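 HepG2 cells were transiently transfected with multiple GAL4-UAS reporter units, then dosed with compound for 24 h. Total RNA was reverse-transcribed, reporter cDNA PCR-amplified and fluorescently labelled, and fragments resolved by capillary electrophoresis; induction was compared with DMSO.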

[16] = biological target: X-box-binding protein 1 (Homo sapiens) (UniProt P17861); assay: ATG_Xbp1_CIS: Attagene CIS-FACTORIAL HepG2 Assay for human X-box Binding Protein 1 (XBP1) (AID 2282972); details: HepG2 XBP1 cis-element reporter, Attagene multiplex; actives raise or lower the signal
X-box-binding protein 1 (Homo sapiens), sequence (P17861 whole entry, looked up): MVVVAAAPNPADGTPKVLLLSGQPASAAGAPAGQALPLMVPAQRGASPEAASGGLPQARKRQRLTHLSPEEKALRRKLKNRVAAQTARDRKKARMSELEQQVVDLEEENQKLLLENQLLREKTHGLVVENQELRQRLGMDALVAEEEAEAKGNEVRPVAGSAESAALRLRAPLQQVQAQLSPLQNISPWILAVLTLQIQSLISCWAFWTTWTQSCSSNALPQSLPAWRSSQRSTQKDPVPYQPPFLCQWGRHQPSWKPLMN
Outline: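 Human hepatoma HepG2, cis-element reporter system, 24 h treatment; mRNA quantified by RT-PCR/CE fluorescence; fit relative to DMSO.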

[17] = biological target: Androgen receptor (Homo sapiens) (UniProt P10275); assay: ATG_AR_TRANS: Attagene TRANS-FACTORIAL HepG2 Assay for human Androgen Receptor (AR) (AID 2282973; active means hit-call score of the fitted dose curve at least 0.9, where 1 is the maximum); details: HepG2 Attagene TRANS-FACTORIAL AR reporter transcription
Androgen receptor (Homo sapiens), sequence (P10275 whole entry, looked up, the tested form may be a part): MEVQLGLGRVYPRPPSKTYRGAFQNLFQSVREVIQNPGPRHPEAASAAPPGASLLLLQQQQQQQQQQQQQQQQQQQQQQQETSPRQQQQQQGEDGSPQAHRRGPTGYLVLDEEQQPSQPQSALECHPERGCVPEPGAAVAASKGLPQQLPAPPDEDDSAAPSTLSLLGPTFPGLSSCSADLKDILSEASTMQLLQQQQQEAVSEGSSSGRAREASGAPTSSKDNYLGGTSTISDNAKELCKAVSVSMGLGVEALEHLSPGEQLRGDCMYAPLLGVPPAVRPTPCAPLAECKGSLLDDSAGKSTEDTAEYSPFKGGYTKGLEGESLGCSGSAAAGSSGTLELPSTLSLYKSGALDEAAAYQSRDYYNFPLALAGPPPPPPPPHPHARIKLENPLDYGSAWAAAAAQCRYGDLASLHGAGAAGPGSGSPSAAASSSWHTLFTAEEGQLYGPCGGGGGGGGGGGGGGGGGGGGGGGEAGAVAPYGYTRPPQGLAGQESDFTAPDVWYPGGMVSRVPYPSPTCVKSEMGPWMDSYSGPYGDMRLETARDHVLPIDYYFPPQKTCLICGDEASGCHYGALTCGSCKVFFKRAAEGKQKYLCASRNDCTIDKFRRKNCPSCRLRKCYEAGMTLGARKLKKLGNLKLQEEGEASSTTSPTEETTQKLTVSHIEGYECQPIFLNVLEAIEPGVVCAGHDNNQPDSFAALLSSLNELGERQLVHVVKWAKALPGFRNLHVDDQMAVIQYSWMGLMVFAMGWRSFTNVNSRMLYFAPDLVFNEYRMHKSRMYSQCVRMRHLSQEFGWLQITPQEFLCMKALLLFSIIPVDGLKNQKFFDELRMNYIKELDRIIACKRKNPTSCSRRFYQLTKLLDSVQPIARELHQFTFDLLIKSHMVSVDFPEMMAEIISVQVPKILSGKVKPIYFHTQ
Outline: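 Transfected HepG2, 24 h treatment, chimeric NR-Gal4 driving GAL4-UAS reporters. mRNA induction by RT-PCR/capillary electrophoresis fluorescence; DMSO as negative control and baseline.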

[18] = ATG_M_19_TRANS: Attagene TRANS-FACTORIAL HepG2 Assay for M19 Transcription Factor (Internal Marker) (AID 2282974; active means hit-call score of the fitted dose curve at least 0.9, where 1 is the maximum); details: HepG2 Attagene TRANS-FACTORIAL M19 internal marker reporter
Outline: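 Multiplexed TRANS format: HepG2 liver cells bearing transient GAL4-UAS reporter units, chemical treatment 24 h, reporter transcripts quantified by RT-PCR plus capillary electrophoresis. DMSO defines baseline.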

[19] = biological target: Estrogen receptor (Homo sapiens) (UniProt P03372); assay: ATG_ERa_TRANS: Attagene TRANS-FACTORIAL HepG2 Assay for human Estrogen Receptor alpha (ERa) (AID 2282970; active means hit-call score of the fitted dose curve at least 0.9, where 1 is the maximum); details: HepG2 Attagene TRANS ERa GAL4 reporter, mRNA
Estrogen receptor (Homo sapiens), sequence (P03372 whole entry, looked up, the tested form may be a part): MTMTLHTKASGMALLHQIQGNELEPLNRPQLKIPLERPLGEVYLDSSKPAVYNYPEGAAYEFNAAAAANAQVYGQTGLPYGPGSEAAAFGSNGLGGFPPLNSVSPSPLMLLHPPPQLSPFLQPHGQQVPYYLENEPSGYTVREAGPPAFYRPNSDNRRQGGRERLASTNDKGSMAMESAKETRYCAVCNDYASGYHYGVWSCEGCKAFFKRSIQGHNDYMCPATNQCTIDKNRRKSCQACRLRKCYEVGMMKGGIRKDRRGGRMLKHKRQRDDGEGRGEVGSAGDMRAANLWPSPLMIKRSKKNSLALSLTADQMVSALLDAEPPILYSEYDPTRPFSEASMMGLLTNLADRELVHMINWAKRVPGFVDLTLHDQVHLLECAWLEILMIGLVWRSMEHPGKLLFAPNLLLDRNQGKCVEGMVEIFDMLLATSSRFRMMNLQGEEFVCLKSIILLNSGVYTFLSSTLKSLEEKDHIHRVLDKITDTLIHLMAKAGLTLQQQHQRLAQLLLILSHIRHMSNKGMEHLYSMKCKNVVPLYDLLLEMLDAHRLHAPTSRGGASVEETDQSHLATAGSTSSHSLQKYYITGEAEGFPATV
Outline: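 Transfected HepG2 cells carrying GAL4-UAS-driven reporter units were dosed for 24 hours. Total RNA was reverse-transcribed, reporter sequences PCR-amplified, FAM-labelled, HpaI-digested and resolved by capillary electrophoresis. Increases over DMSO control defined activity.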

[20] = ATG_Hpa5_TRANS: Attagene TRANS-FACTORIAL HepG2 Assay for human GAL4-Hpa5 Hepatocyte Transcription Factor Basal Promoter (AID 2282975; active means hit-call score of the fitted dose curve at least 0.9, where 1 is the maximum;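 further: hits are increases in reporter mRNA over DMSO baseline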); details: HepG2 Attagene GAL4-Hpa5 transcription reporter
Outline: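 Gain-of-signal versus DMSO is fitted for reporter mRNA quantified by RT-PCR and capillary electrophoresis after 24 h exposure. This endpoint is an internal background marker in transiently transfected HepG2 cells carrying GAL4-UAS reporter units.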

Measured: AC50

CC(COc1ccc(Oc2ccccc2)cc1)Oc1ccccn1 (configuration not stated)
active: [2] 13.7 µM | [3] 15.1 µM | [4] 12.2 µM | [13] 16 µM
not listed: [17] | [18] | [19] | [20]
inactive: all other assays above

COc1ccc(C(=CC(=O)N2CCOCC2)c2ccc(Cl)cc2)cc1OC
active: [2] 5.15 µM | [3] 21.8 µM | [4] 5.72 µM | [13] 11.4 µM
not listed: [7] | [14] | [19] | [20]
inactive: all other assays above

Nc1c(Cl)cc([N+](=O)[O-])cc1Cl
active: [2] 44.2 µM | [3] 34.4 µM | [8] 75.9 µM | [12] 70.8 µM | [19] 50 µM | [16] 50 µM
not listed: [10] | [17] | [20]
inactive: all other assays above

CNC(=O)ON=C(SC)C(=O)N(C)C
active: [2] 29.3 µM | [16] 40.5 µM
not listed: [7] | [10] | [17] | [20]
inactive: all other assays above

FC(F)C(F)(F)OCC(Cn1cncn1)c1ccc(Cl)cc1Cl (configuration not stated)
inactive: [5] | [6] | [8] | [9] | [11] | [12] | [18]
active: [1] 78.8 µM | [2] 6.25 µM | [3] 44.5 µM | [4] 50 µM | [13] 37.3 µM | [16] 75.8 µM

CNC(=O)ON=C(C)SC
not listed: [7] | [10] | [14] | [15] | [17] | [19] | [20]
inactive: all other assays above

CCCCOC(=O)c1ccccc1C(=O)O
not listed: [7] | [13] | [15] | [19] | [20]
inactive: all other assays above

C#CC(C)(C)NC(=O)c1cc(Cl)cc(Cl)c1
active: [2] 7.44 µM | [13] 29.3 µM
not listed: [3] | [7] | [15] | [17] | [19] | [20]
inactive: all other assays above

CCOP(=S)(Oc1cnc(C(C)(C)C)nc1)OC(C)C (configuration not stated)
active: [2] 1.84 µM | [4] 13.1 µM | [6] 28.1 µM | [12] 86.9 µM | [13] 1.89 µM
not listed: [7] | [10] | [17] | [18] | [19] | [20]
inactive: all other assays above

Nc1nc(N)nc(NC2CC2)n1
not listed: [3] | [7] | [10] | [13] | [14] | [17] | [19] | [20]
inactive: all other assays above

O=C(O)c1cc(Oc2ccc(C(F)(F)F)cc2Cl)ccc1[N+](=O)[O-]
active: [2] 60 µM
not listed: [3] | [10] | [13] | [14] | [17] | [19] | [20]
inactive: all other assays above

CCOP(=S)(OCC)SCCSCC
active: [2] 13.7 µM
not listed: [7] | [10] | [13] | [15] | [17] | [18] | [19]
inactive: all other assays above

CC(C)N(C(=O)SCC(Cl)=C(Cl)Cl)C(C)C
active: [2] 3.05 µM | [7] 29.1 µM | [13] 29.1 µM
not listed: [3] | [10] | [15] | [17] | [18] | [19] | [20]
inactive: all other assays above

Cc1nn(-c2cc(NS(C)(=O)=O)c(Cl)cc2Cl)c(=O)n1C(F)F
active: [2] 5.33 µM | [13] 30.8 µM
not listed: [7] | [10] | [14] | [19] | [20]
inactive: all other assays above

C[N+]1(C)CCCCC1
not listed: [7] | [10] | [14] | [15] | [17] | [19] | [20]
inactive: all other assays above

CCOP(=O)(NC(C)C)Oc1ccc(SC)c(C)c1 (configuration not stated)
active: [2] 2.73 µM | [3] 21.4 µM | [13] 8.8 µM
not listed: [7] | [10] | [15] | [19] | [20]
inactive: all other assays above

CCNc1nc(Cl)nc(NC(C)(C)C#N)n1
active: [2] 29.2 µM
not listed: [7] | [13] | [15] | [17] | [19] | [20]
inactive: all other assays above
